Reference: the OligoGym collection

Molecular target: ACYP1
Experiment: pooled miR-30 sensor sort-seq; sequence = guide strand
Settings: shRNA

Compared with TCGATGTGTGATTTAGGACTTC, TAACTTATTGACTAATGCTAAT is lower in sensor-assay potency score (higher = more potent): -0.511 for the first, -1.36 for the second.

Going from AAAAATTTCATAATCCACTGAT to TTTGCTTTGTCGATGTGTGATT, the sensor-assay potency score (higher = more potent) falls from 0.598 to -0.219.

First: TCCAACTTCAAGATGACTTTTT
Second: TTCCTGCATATGACGCACCTTG
The sensor-assay potency score (higher = more potent) of the first is lower: -1.37 for the first, -0.872 for the second.

Going from TTTCATTGTTGAAGTTTGCTTT to TCATTGTTGAAGTTTGCTTTGT, the sensor-assay potency score (higher = more potent) falls from 0.5 to -0.429.

First: TTCATTGTTGAAGTTTGCTTTG
Second: TGTCCTTGCACTGTGCCCCGGT
The sensor-assay potency score (higher = more potent) of the first is lower: -0.707 for the first, 0.12 for the second.

First: TTTTCATTGTTGAAGTTTGCTT
Second: ATAACTTATTGACTAATGCTAA
The sensor-assay potency score (higher = more potent) of the first is higher: -0.234 for the first, -0.709 for the second.

Going from TTGTCGATGTGTGATTTAGGAC to TTAGATTTGTGTACAGTGGTAA, the sensor-assay potency score (higher = more potent) rises from -0.517 to 0.61.

Work on TGTGTGATTTAGGACTTCCTCT yielded a sensor-assay potency score (higher = more potent) of -0.445.

Molecular target: ACYP2
Experiment: as above
Settings: shRNA

Compared with TTGACTTTGTCTTCTGGCCCCT, TTTTCATTAGAAAAGTTTGTGC is lower in sensor-assay potency score (higher = more potent): 0.0313 for the first, -0.116 for the second.

Going from TTAGTAGCACGTACAGTCGCTT to ATCTTCTGTATACATTCTGAAG, the sensor-assay potency score (higher = more potent) falls from -0.537 to -1.49.

Compared with TATTCTAGTATACATAGTCTTA, TACTCTGCTACTATTATTCTAG is higher in sensor-assay potency score (higher = more potent): -0.674 for the first, -0.38 for the second.

First: TTGCTTGTTGAAAACATAGTTG
Second: TTCATCTTCTGTATACATTCTG
The sensor-assay potency score (higher = more potent) of the first is lower: -0.594 for the first, 0.635 for the second.

First: TGGAATTGACTTTGTCTTCTGG
Second: TATTCAAGCTTAGAGATGGTTT
The sensor-assay potency score (higher = more potent) of the first is higher: -0.0277 for the first, -0.574 for the second.

First: TTTCCTAGCTTCATCTTCTGTA
Second: TTGCTGGTATTCTTCACCCAGC
The sensor-assay potency score (higher = more potent) of the first is higher: 0.952 for the first, -1.24 for the second.

Compared with TATTTTCCTAGCTTCATCTTCT, TTTGCTGGTATTCTTCACCCAG is lower in sensor-assay potency score (higher = more potent): 1.16 for the first, -0.785 for the second.

First: TCATTAGAAAAGTTTGTGCGGT
Second: TCTGTATACATTCTGAAGCAAA
The sensor-assay potency score (higher = more potent) of the first is higher: -0.214 for the first, -1.22 for the second.

Compared with TAGTCTTAAGAACATACAGTAT, TTCCTAGCTTCATCTTCTGTAT is higher in sensor-assay potency score (higher = more potent): -1.07 for the first, -0.685 for the second.

First: TTCTAGTATACATAGTCTTAAG
Second: TTTTCCTAGCTTCATCTTCTGT
The sensor-assay potency score (higher = more potent) of the first is lower: -1.46 for the first, -0.817 for the second.

Compared with TTTAGTAGCACGTACAGTCGCT, TAGTAGCACGTACAGTCGCTTA is lower in sensor-assay potency score (higher = more potent): 0.0895 for the first, -1.19 for the second.

Going from TTGAGTAAAATTATTTCAGTGT to TTCATTAGAAAAGTTTGTGCGG, the sensor-assay potency score (higher = more potent) falls from 0.361 to 0.328.
